Inconclusive results are not listed. Calls of active or inactive are those of the source. The call rests on the fitted dose curve; in most records, active means well fitted cell-killing curve with a large enough effect; inconclusive means small, poorly fitted or top-dose-only effect, or effect the other way; inactive means flat fitted curve, though single readings scatter.
Columns and labels:
Assay in all cases: Primary qHTS to identify gynecologic anti-cancer compounds using libraries of approved drugs and bioactive compounds (AID 1345084); further: nearly all actives have a fitted effect of over 55% in size
[1] = test system: Es-2; details: Gynecologic cancer cell panel viability, ATPlite luminescence, 48 h; series mostly up to 57.5 µM
Summary of the method: (§1)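 Cytotoxicity screen measuring ATP content by luciferase luminescence. Each compound is applied at five concentrations for 48 h at 37 C with 5% CO2.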

[2] = test system: HeLa; details: Gynecologic cancer cell panel viability, ATPlite luminescence, 48 h; series mostly up to 57.5 µM
Summary of the method: as §1

[3] = test system: Hek293T; details: Gynecologic cancer cell panel viability, ATPlite luminescence, 48 h, control line for the selectivity index; series mostly up to 57.5 µM
Summary of the method: as §1

[4] = test system: JEG-3; details: Gynecologic cancer cell panel viability, ATPlite luminescence, 48 h; series mostly up to 57.5 µM
Summary of the method: as §1

[5] = test system: OV90; details: Gynecologic cancer cell panel viability, ATPlite luminescence, 48 h; series mostly up to 57.5 µM
Summary of the method: as §1

[6] = test system: PA-1; details: Gynecologic cancer cell panel viability, ATPlite luminescence, 48 h; series mostly up to 57.5 µM
Summary of the method: as §1

[7] = test system: SKOV3; details: Gynecologic cancer cell panel viability, ATPlite luminescence, 48 h; series mostly up to 57.5 µM
Summary of the method: as §1

[8] = test system: Tov-21-G; details: Gynecologic cancer cell panel viability, ATPlite luminescence, 48 h; series mostly up to 57.5 µM
Summary of the method: as §1

[9] = test system: Tov112D; details: Gynecologic cancer cell panel viability, ATPlite luminescence, 48 h; series mostly up to 57.5 µM
Summary of the method: as §1
On the % scale 0 is the no-effect control and ±100 the full control effect.

O=C1CC(c2ccc([N+](=O)[O-])cc2)=NN1c1ccccc1
inactive: Potency [1] | Potency [2] | Potency [3] | Potency [4] | Potency [5] | Potency [6] | Potency [7] | Potency [8] | Potency [9]

Nc1ncnc2c1ncn2[C@H]1CCCO1
inactive: Potency [1] | Potency [2] | Potency [3] | Potency [4] | Potency [5] | Potency [6] | Potency [7] | Potency [8] | Potency [9]

CC(=O)O[C@@H]1C[C@@]23C[C@@]24CC[C@H](OC2OC[C@@H](O)[C@H](O)[C@H]2O)C(C)(C)[C@@H]4CC[C@H]3[C@]2(C)CC3OC4(C[C@@H](C)C3[C@@]12C)OCC1(C)OC14 (stereo not given in full)
inactive: Potency [1] | Potency [2] | Potency [3] | Potency [4] | Potency [5] | Potency [6] | Potency [7] | Potency [8] | Potency [9]

C=C1CCC2C(C)(C(=O)O)CC(O)CC2(C)C1CC/C(C)=C/C(=O)O (stereo not given)
inactive: Potency [1] | Potency [2] | Potency [3] | Potency [4] | Potency [5] | Potency [6] | Potency [7] | Potency [8] | Potency [9]

Cc1c(CN(C)C(=O)/C=C/c2cnc3c(c2)CCC(=O)N3)oc2ccccc12
inactive: Potency [1] | Potency [2] | Potency [3] | Potency [4] | Potency [5] | Potency [6] | Potency [7] | Potency [8] | Potency [9]

COc1cc(NC(=O)c2ccccn2)ccc1Cl
inactive: Potency [1] | Potency [2] | Potency [3] | Potency [4] | Potency [5] | Potency [6] | Potency [7] | Potency [8] | Potency [9]

CC(=O)O[C@@H]1[C@H]2[C@@H](OC(=O)c3ccccc3)[C@@H](C)C[C@]2(O)[C@H](OC(C)=O)[C@@]2(C)[C@@H]3CC(C)(C)C(=O)[C@]3(OC(C)=O)C[C@@]12C
inactive: Potency [1] | Potency [2] | Potency [3] | Potency [4] | Potency [5] | Potency [6] | Potency [7] | Potency [8] | Potency [9]

NC(=O)c1cccc(-c2cc(O)cc(OC(=O)NC3CCCCC3)c2)c1
inactive: Potency [1] | Potency [2] | Potency [3] | Potency [4] | Potency [5] | Potency [6] | Potency [7] | Potency [8] | Potency [9]

COC(=O)C1=CO[C@@H](O[C@@H]2O[C@H](CO)[C@@H](O)[C@H](O)[C@H]2O)[C@@H]2[C@@H](C)[C@@H](O)C[C@H]12
inactive: Potency [1] | Potency [2] | Potency [3] | Potency [4] | Potency [5] | Potency [6] | Potency [7] | Potency [8] | Potency [9]

CC1=C2C(=O)O[C@@H](c3ccoc3)[C@]2(C)CCC1
inactive: Potency [1] | Potency [2] | Potency [3] | Potency [4] | Potency [5] | Potency [6] | Potency [7] | Potency [8] | Potency [9]

C[C@H]1[C@H](C)CC[C@]2(C(=O)O[C@@H]3O[C@H](CO)[C@@H](O)[C@H](O)[C@H]3O)CC[C@]3(C(=O)O)C(=CCC4[C@@]5(C)CC[C@H](O[C@@H]6O[C@H](CO)[C@@H](O)[C@H](O)[C@H]6O)C(C)(C)C5CC[C@]43C)[C@H]12 (stereo not given in full)
inactive: activity change, negative = cytotoxicity [1] -10.9% [at 11.6 µM] | activity change, negative = cytotoxicity [2] 13.2% [at 11.6 µM] | activity change, negative = cytotoxicity [3] 3.39% [at 11.6 µM] | activity change, negative = cytotoxicity [4] 1.79% [at 11.6 µM] | activity change, negative = cytotoxicity [5] -4.18% [at 11.6 µM] | activity change, negative = cytotoxicity [6] 5.91% [at 11.6 µM] | activity change, negative = cytotoxicity [7] 23.4% [at 11.6 µM] | activity change, negative = cytotoxicity [8] -3.54% [at 11.6 µM] | activity change, negative = cytotoxicity [9] 2.01% [at 11.6 µM]

C=C1CCC2C(C)(CO[C@@H]3O[C@H](CO)[C@@H](O)[C@H](O)[C@H]3O)C(O)CCC2(C)C1C(=O)CC1=CCOC1=O (stereo not given in full)
inactive: Potency [1] | Potency [2] | Potency [3] | Potency [4] | Potency [5] | Potency [6] | Potency [7] | Potency [8] | Potency [9]

CC(C)c1ccc(CC(=O)N2CCC[C@@H](c3cccc(OC(C)(C)C(=O)O)c3)C2)cc1
inactive: Potency [1] | Potency [2] | Potency [3] | Potency [4] | Potency [5] | Potency [6] | Potency [7] | Potency [8] | Potency [9]

C[C@@H]1CCC2C(C)(C)[C@H](O)CC[C@]2(C)[C@@]12Cc1c(O)cc3c(c1O2)CN(CCO)C3=O (stereo not given in full)
inactive: Potency [1] | Potency [2] | Potency [3] | Potency [4] | Potency [5] | Potency [6] | Potency [7] | Potency [8] | Potency [9]

O=C(O)c1cc(O[C@@H]2O[C@H](CO[C@@H]3OC[C@@H](O)[C@H](O)[C@H]3O)[C@@H](O)[C@H](O)[C@H]2O)c2ccccc2c1O
inactive: Potency [1] | Potency [2] | Potency [3] | Potency [4] | Potency [5] | Potency [6] | Potency [7] | Potency [8] | Potency [9]

Source: PubChem BioAssay (NCATS)
